Data on 32 molecules can be found in PubChem BioAssay.

Assay [1] in a line: nonspecific flux increase, KCNQ1-free cells – parental CHO cells, counter-screen for KCNQ1 potentiator project (AID 493006;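 active means duplicate-averaged activation above buffer control mean plus 5 SD of those controls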;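 on activation: fluorescence ratio of max minus min over baseline after K+ and Tl+ depolarization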). The following applies: parental CHO-K1 cells, FluxOR thallium flux, at 10 µM; active compounds read high. For orientation: A counterscreen serves to expose hits that act by an unwanted route or on another target.
Assay [2] addresses Potassium voltage-gated channel subfamily KQT member 1 (Homo sapiens) (UniProt P51787). The experiment in a line: enhancement of KCNQ1 channel thallium flux – FluxOR thallium flux, CHO cells, duplicates, confirmation (AID 493007).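 On outcome: cells depolarized by a potassium plus thallium sulfate stimulus after compound.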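 On potentiation: 0% = buffer-only wells and 100% = R-L3 activator control.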 The following applies: KCNQ1 cell line, FluxOR thallium flux fluorescence, at 10 µM; active compounds read high, % of reference activator effect, buffer zero.

Assay [3] addresses Potassium voltage-gated channel subfamily KQT member 2 (Rattus norvegicus) (UniProt O88943). The assay is described as follows: KCNQ2 thallium flux enhancement – KCNQ2-CHO-K1 cells, selectivity assay for KCNQ1 potentiator project (AID 493009;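 active means mean duplicate potentiation above the buffer control mean plus 5 SD of buffer wells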;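 further: assay conditions were tuned for KCNQ1 rather than KCNQ2 modulators; signal is max minus min fluorescence divided by baseline after thallium stimulus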). The settings on record: FluxOR thallium flux fluorescence, at 10 µM; active compounds read high, scaled: buffer 0, activator control 100.
The target in assay [4] is Potassium voltage-gated channel subfamily KQT member 1 (Homo sapiens) (UniProt P51787). The assay is described as follows: KCNQ1 activators by electrophysiology – IonWorks patch clamp, KCNQ1-CHO cells, orthogonal assay for KCNQ1 potentiator project, confirmation (AID 493184;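 active means current rise at least 3 SD above the untreated control mean in each of two repeat wells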). The settings on record: automated patch clamp current, at 10 µM. In general terms: Patch clamp records ionic current or voltage across a cell membrane.

Assay [5] has as its target Potassium voltage-gated channel subfamily E member 1 (Homo sapiens) + Potassium voltage-gated channel subfamily KQT member 1 (Homo sapiens) (UniProt P15382+P51787). The assay is described as follows: KCNQ1-E1 channel activation – thallium flux, CHO-K1 KCNQ1/E1 cells, selectivity assay for KCNQ1 potentiator project, confirmation (AID 493186;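 active means mean duplicate activation above the buffer control mean plus 5 SD of those controls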). The settings on record: FluxOR thallium flux, at 10 µM.

Active and inactive are the calls of the source.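 How the source made its calls, unless noted: active means potentiation averaged over duplicate wells exceeding buffer-only control mean by more than 3 SD; inactive means the rest.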

Chain of Potassium voltage-gated channel subfamily KQT member 2 (Rattus norvegicus) (O88943 whole entry, looked up): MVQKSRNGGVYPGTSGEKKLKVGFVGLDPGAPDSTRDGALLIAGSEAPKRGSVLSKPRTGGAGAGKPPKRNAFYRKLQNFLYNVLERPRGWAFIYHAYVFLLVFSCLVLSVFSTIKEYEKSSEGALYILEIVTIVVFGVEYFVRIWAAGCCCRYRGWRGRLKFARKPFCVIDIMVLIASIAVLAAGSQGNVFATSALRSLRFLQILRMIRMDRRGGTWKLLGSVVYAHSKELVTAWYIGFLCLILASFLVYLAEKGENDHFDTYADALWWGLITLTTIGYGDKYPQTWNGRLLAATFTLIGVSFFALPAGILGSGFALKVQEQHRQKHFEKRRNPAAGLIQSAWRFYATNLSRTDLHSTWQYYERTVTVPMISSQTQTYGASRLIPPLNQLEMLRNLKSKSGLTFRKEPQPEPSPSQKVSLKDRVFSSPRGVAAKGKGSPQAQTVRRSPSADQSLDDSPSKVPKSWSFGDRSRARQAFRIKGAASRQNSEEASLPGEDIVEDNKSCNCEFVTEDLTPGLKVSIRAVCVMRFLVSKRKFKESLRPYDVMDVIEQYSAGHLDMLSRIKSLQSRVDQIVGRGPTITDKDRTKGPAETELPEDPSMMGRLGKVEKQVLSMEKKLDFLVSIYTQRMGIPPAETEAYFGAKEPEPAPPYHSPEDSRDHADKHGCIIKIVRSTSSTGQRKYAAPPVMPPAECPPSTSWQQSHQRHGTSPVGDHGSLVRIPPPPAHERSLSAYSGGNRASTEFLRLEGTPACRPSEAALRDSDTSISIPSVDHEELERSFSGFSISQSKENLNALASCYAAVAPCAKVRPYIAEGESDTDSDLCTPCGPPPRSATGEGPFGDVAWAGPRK
Chain of Potassium voltage-gated channel subfamily KQT member 1 (Homo sapiens) (P51787 whole entry, looked up): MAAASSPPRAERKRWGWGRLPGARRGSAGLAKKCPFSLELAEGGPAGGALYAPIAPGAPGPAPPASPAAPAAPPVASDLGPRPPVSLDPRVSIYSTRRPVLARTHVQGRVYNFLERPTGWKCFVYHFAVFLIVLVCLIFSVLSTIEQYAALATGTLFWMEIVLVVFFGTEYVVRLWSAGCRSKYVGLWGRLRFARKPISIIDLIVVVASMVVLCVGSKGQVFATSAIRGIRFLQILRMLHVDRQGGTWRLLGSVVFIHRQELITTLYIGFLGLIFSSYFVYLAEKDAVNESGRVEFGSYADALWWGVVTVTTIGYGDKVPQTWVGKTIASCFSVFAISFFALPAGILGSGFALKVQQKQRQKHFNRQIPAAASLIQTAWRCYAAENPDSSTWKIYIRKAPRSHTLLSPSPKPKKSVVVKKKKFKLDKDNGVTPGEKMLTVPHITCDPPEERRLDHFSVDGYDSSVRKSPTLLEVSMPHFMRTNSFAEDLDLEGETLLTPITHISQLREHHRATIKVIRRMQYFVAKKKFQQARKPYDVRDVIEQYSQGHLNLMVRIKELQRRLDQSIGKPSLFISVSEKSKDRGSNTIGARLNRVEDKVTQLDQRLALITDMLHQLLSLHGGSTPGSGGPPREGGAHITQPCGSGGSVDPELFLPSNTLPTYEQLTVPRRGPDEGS
Chain of Potassium voltage-gated channel subfamily E member 1 (Homo sapiens) + Potassium voltage-gated channel subfamily KQT member 1 (Homo sapiens) (P51787 whole entry, looked up): as the sequence (P51787 whole entry, looked up) above

`Brc1ccc2c(c1)C(OC1CN3CCC1CC3)c1ccccc1CS2` (configuration not stated): the outcome in assay [1], in assay [3] and in assay [4] was inactive. Moreover, in assay [2], the potentiation is 40.5% (active).
On to `COc1ccccc1N(CC(=O)NC1CCCC1)C(=O)c1cnn(C(C)C)c1`, for which the outcome in assay [1], in assay [2], in assay [3] and in assay [4] was inactive.
On to `COc1cccc(CC(=O)N2CCN(Cc3cccc(Cl)c3)CC2)c1`, for which the result in assay [1], in assay [2], in assay [3] and in assay [4] was inactive.
As to `O=C1NC(=O)N(Cc2ccc(F)cc2)C(=O)/C1=C/c1cccs1`, the outcome in assay [1], in assay [2], in assay [3] and in assay [4] was inactive.
In the case of `C/C=C(\C)C(=O)N[C@@H](c1ccccc1)[C@@H](O)C(=O)O[C@H]1C[C@@]2(O)[C@@H](OC(=O)c3ccccc3)C3[C@](C)(C(=O)[C@H](OC(C)=O)C(=C1C)C2(C)C)[C@@H](O)C[C@H]1OC[C@@]31OC(C)=O` (some centres not stated), the outcome in assay [1], in assay [2], in assay [3], in assay [4] and in assay [5] was inactive.
Take `O=C(O)c1cccc2c1NC(c1cccc([N+](=O)[O-])c1)C1CC(Sc3ccccc3[N+](=O)[O-])C(Cl)C21` (configuration not stated): the result in assay [1], in assay [2], in assay [3] and in assay [4] was inactive.
On to `O=c1c(C=NCCN2CCNCC2)c(O)n(C2CCCCC2)c(=O)n1C1CCCCC1`, for which the outcome in assay [1], in assay [2], in assay [3], in assay [4] and in assay [5] was inactive.
On to `C/C1=C\[C@@H](C)C/C=C/[C@H]2[C@@H]3O[C@]3(C)[C@@H](C)[C@H]3[C@H](Cc4c[nH]c5ccccc45)NC(=O)[C@]32C(=O)/C=C/C(=O)[C@@H]1O`, for which the result in assay [1], in assay [3], in assay [4] and in assay [5] was inactive. The potentiation in assay [2] is 20.5% (active).
`Cc1nc2ccccc2c(=O)n1/N=C/c1cc(Br)cc(Br)c1O`: the outcome in assay [1], in assay [2], in assay [3] and in assay [4] was inactive.
On to `CC(=NCc1ccc(F)cc1)c1c(O)n(C)c(=O)n(C)c1=O`, for which the activation in assay [1] was 144% (active). Moreover, in assay [2], the potentiation is 91.5% (active). For the same molecule, the outcome in assay [3] and in assay [4] was inactive.
Turning to `N#Cc1c(N2CCNCC2)nc(-c2ccco2)c2c1CCCC2`, the result in assay [1], in assay [2], in assay [3] and in assay [4] was inactive.
As to `CCOC(=O)C1C(=O)NC2(C)CC1c1cc(OC)ccc1O2` (configuration not stated), the outcome in assay [1], in assay [2], in assay [3] and in assay [4] was inactive.
With `COc1ccc(C(=O)OC2CC[C@@]3(C)C4CCC5[C@]6(O)CC(O)[C@@]7(O)C(CN8CC(C)CCC8[C@@]7(C)O)[C@]6(O)C[C@@]53O[C@]24O)cc1OC` (some centres not stated), the outcome in assay [1], in assay [4] and in assay [5] was inactive. Moreover, the potentiation in assay [2] is 25.5% (active); in assay [3] it was 160% (active).
Consider `O=[N+]([O-])c1cccc(C2N3CCCN23)c1` (configuration not stated), for which the result in assay [1], in assay [2], in assay [3], in assay [4] and in assay [5] was inactive.
As for `CCN(CC)C(=O)c1ccc(NC(=O)CSc2nnnn2-c2cc(OC)ccc2OC)cc1`, the result in assay [1], in assay [2], in assay [3] and in assay [4] was inactive.
Take `Cc1ccc(/C=C2/C(=O)NC(=O)N(CCc3ccc(F)cc3)C2=O)o1`: the result in assay [1], in assay [2], in assay [3], in assay [4] and in assay [5] was inactive.
Regarding `CCOc1cc(CNCCc2c[nH]c3ccccc23)cc(Cl)c1OCC`, the result in assay [1], in assay [3], in assay [4] and in assay [5] was inactive. For the same molecule, the potentiation in assay [2] is 19% (active).
Regarding `CN1CCN(c2cc(N3CCCC3)c([N+](=O)[O-])cc2F)CC1`, the outcome in assay [1], in assay [2], in assay [3] and in assay [4] was inactive.
As for `O=C(c1ccc(-c2ccccc2)cc1)C1CCCN(Cc2ccn[nH]2)C1` (configuration not stated), the result in assay [1], in assay [2], in assay [3] and in assay [4] was inactive.
On to `Cn1cccc1/C=C1/C(=O)NC(=S)N(Cc2ccc(F)cc2)C1=O`, for which the result in assay [1], in assay [2], in assay [3], in assay [4] and in assay [5] was inactive.
In the case of `CC(=O)OC(C)(C)/C=C/C(=O)C(C)(O)C1[C@H](O)C[C@@]2(C)C3CC=C4C(CC[C@@H](O)C4(C)C)[C@]3(CO)C(=O)C[C@]12C` (some centres not stated), the result in assay [1], in assay [2], in assay [3], in assay [4] and in assay [5] was inactive.
Turning to `COc1cc(-n2c(=S)[nH]c3ccccc3c2=O)c(Cl)cc1Cl`, the result in assay [1], in assay [2], in assay [3] and in assay [4] was inactive.
`CCOP1(=S)Oc2cc3c(cc2C(C(=O)OC)(C(F)(F)F)O1)OCO3` (configuration not stated): the result in assay [1], in assay [2], in assay [3] and in assay [4] was inactive.
Regarding `CN1CC(C(=O)c2ccccc2)C(c2ccccc2)C1` (configuration not stated), the outcome in assay [1], in assay [2], in assay [3] and in assay [4] was inactive.
On to `Cc1c(Cl)cccc1NC(=S)N1CC2CC(C1)c1cccc(=O)n1C2` (configuration not stated), for which the result in assay [1], in assay [2] and in assay [4] was inactive.
Turning to `Nc1ncnc2c1ccn2[C@@H]1O[C@H](CO)[C@@H](O)[C@H]1O`, the outcome in assay [1], in assay [2], in assay [3] and in assay [4] was inactive.
With `COc1ccc(C2NCc3ccc4c(c3-n3cccc32)OCO4)cc1O` (configuration not stated), the result in assay [1], in assay [2], in assay [4] and in assay [5] was inactive.
Take `CN1CCC(c2c[nH]c3ccccc23)C1` (configuration not stated): the outcome in assay [1], in assay [2], in assay [3] and in assay [4] was inactive.
For the molecule `CC1=CC2/C=C(\C)CCC(O)C(O)/C=C/C(=O)C23C(=O)NC(CC(C)C)C3C1C` (configuration not stated), the outcome in assay [1], in assay [3], in assay [4] and in assay [5] was inactive. For the same molecule, the potentiation in assay [2] is 23% (active).
For the molecule `Cc1ccccc1CC(=O)N(CCN(C)C)CC1CCCN(Cc2ccccc2F)C1` (configuration not stated), the outcome in assay [1], in assay [2], in assay [4] and in assay [5] was inactive.
For `CCOP(=S)(OCC)c1ccc(N(C)C)cc1`, the outcome in assay [1], in assay [2], in assay [3] and in assay [4] was inactive.
For the molecule `CC/C(=C\C=C\[C@@H]1C=C[C@@H]2CCC[C@H]2[C@@H]1C(=O)c1ccc[nH]1)[C@@H]1O[C@@H]([C@@H](C)C(=O)O)CC[C@@H]1C`, the activation in assay [1] was 499% (active). Moreover, the potentiation in assay [2] was 166% (active); in assay [3], 442% (active). Also, the result in assay [4] was inactive.
